Inconclusive results are not listed. Active and inactive are the calls of the source. Calls follow the shape of the dose curve; as a rule, active = well fitted curve in the direction sought with a large enough effect; inconclusive = small, poorly fitted or top-dose-only effect, or another doubt; inactive = no such curve, though single readings can be large or run the other way.
molecular target: Glucagon-like peptide 1 receptor (Homo sapiens) (UniProt P43220); test: qHTS of GLP-1 Receptor Agonists: LOPAC Validation (AID 624148); conditions: GLP-1R agonist cell assay; series mostly up to 46.1 µM; activation: at the top concentration;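 also: 0% is about no effect; higher luminescence signal means agonism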
Outline: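 HEK293 cells stably co-expressing GLP-1R and a cAMP-responsive luciferase reporter, plated 12 hours before compound, then incubated 4-6 hr at 37 deg C. Luminescence read 12 min after detection reagent.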

Chain of Glucagon-like peptide 1 receptor (Homo sapiens) (P43220 whole entry, looked up): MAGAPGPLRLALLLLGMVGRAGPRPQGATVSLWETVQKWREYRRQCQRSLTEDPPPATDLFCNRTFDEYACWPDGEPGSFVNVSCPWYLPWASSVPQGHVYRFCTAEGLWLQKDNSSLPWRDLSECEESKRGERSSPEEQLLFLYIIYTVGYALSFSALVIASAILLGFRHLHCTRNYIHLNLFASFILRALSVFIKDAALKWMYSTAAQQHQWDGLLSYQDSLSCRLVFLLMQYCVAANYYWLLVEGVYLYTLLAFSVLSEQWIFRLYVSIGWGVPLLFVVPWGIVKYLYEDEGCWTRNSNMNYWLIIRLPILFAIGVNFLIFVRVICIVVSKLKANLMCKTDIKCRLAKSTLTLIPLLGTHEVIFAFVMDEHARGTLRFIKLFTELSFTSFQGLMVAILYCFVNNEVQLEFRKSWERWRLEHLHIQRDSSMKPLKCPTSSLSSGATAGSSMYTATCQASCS

SMILES | activation
COc1cc(NS(C)(=O)=O)ccc1Nc1c2ccccc2nc2ccccc12 | -0.55% (inactive)
CC(C)COC(=O)OCN1C(=O)CN(CCN2CC(=O)N(COC(=O)OCC(C)C)C(=O)C2)CC1=O | -1.84% (inactive)
N[C@H](CO)C(=O)O | -2.04% (inactive)
COc1cc2c(cc1O)CC[C@@H]1[C@@H]2CC[C@]2(C)[C@@H](O)CC[C@@H]12 | 10.5% (inactive)
CN1C2CCC1CC(OC(=O)c1c[nH]c3ccccc13)C2 (centres undefined) | -1.37% (inactive)
N[C@@H](Cc1cnc[nH]1)C(=O)O | -0.951% (inactive)
C[C@]12CC[C@@H]3c4ccc(O)cc4CC[C@H]3[C@@H]1CC[C@@H]2O | 4.45% (inactive)
C[N+]1(CCCCC[N+]2(C)CCCC2)CCCC1 | 1.54% (inactive)
O=C(O)c1cc2cc(Cc3cccnc3)ccc2o1 | 0.879% (inactive)
Oc1ccc(O)cc1 | -0.897% (inactive)
CCCn1c(=O)[nH]c(=O)c2[nH]cnc21 | -1.66% (inactive)
CCCC1O[C@@H]2C[C@H]3[C@@H]4CCC5=CC(=O)C=C[C@]5(C)[C@H]4[C@@H](O)C[C@]3(C)[C@]2(C(=O)CO)O1 (some centres undefined) | -1.07% (inactive)
O=C1CCC(c2ccc(-n3ccnc3)cc2)=NN1 | 7.37% (inactive)
CC(C)C[C@H]1C(=O)N2CCC[C@H]2[C@]2(O)O[C@](NC(=O)[C@@H]3C=C4c5cccc6[nH]c(Br)c(c56)C[C@H]4N(C)C3)(C(C)C)C(=O)N12 | 5.03% (inactive)
C1CCc2nnnn2CC1 | 11.8% (inactive)
CC[C@H](C)C(=O)O[C@H]1CCC=C2C=C[C@H](C)[C@H](CC[C@@H]3C[C@@H](O)CC(=O)O3)[C@H]21 | -1.27% (inactive)
CNCCC(Oc1ccccc1C)c1ccccc1 (centres undefined) | -1.2% (inactive)
CC(=O)O[C@H]1C[C@@H]2CC[C@@H]3[C@H](CC[C@@]4(C)[C@H]3C[C@H]([N+]3(C)CCCCC3)[C@@H]4OC(C)=O)[C@@]2(C)C[C@@H]1[N+]1(C)CCCCC1 | -0.504% (inactive)
COC(=O)[C@H]1[C@H]2C[C@H]3c4[nH]c5ccccc5c4CCN3C[C@H]2CC[C@@H]1O | -0.505% (inactive)
C[C@@H]1C(=O)NC2=Nc3cccc(Cl)c3CN21 | 5.49% (inactive)
Nc1cc(Cl)c(NC2=NCCN2)c(Cl)c1 | 0.521% (inactive)
CC(CCc1ccccc1)NCC(O)c1ccc(O)c(C(N)=O)c1 (centres undefined) | 6.74% (inactive)
CNCCC=C1c2ccccc2CCc2ccccc21 | 6.4% (inactive)
CC1(C)CCC(NC(=O)[C@@H](N)CCC(=O)O)CC1 | -1.23% (inactive)

Reference: PubChem BioAssay (NCATS)
